In PubChem BioAssay:
Results filed as inconclusive are left out. Active and inactive are the calls of the source.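 Rule for the calls, unless noted: active = viability increase at or above a cutoff of the median across tested compounds plus 3 SD (cut at about 8.5% in these data, passing the limit was not always enough); inconclusive = some gains above the cutoff, reason not given; inactive = the rest.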

Assays:
[1] = reducers of endogenous Her2 protein level, primary screen, SKBR3 breast tumor cells, AlphaScreen, ATP viability (AID 461;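 active = Her2 level under about 52% in both replicate screens, with viability over 70% of control, limit read from the data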;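 for Her2 level: lower value means less Her2 protein in the cells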;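 for viability: percent of carrier control wells set as 100% viability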); conditions: 18-24 h, measured here: SKBR3 viability, ATP luminescence, at 10 µM
[2] = target: Receptor tyrosine-protein kinase erbB-2 (Homo sapiens) (UniProt P04626); test: as above; conditions: 18-24 h, at 10 µM, stronger effect = lower value
Sequence of Receptor tyrosine-protein kinase erbB-2 (Homo sapiens) (P04626 whole entry, looked up): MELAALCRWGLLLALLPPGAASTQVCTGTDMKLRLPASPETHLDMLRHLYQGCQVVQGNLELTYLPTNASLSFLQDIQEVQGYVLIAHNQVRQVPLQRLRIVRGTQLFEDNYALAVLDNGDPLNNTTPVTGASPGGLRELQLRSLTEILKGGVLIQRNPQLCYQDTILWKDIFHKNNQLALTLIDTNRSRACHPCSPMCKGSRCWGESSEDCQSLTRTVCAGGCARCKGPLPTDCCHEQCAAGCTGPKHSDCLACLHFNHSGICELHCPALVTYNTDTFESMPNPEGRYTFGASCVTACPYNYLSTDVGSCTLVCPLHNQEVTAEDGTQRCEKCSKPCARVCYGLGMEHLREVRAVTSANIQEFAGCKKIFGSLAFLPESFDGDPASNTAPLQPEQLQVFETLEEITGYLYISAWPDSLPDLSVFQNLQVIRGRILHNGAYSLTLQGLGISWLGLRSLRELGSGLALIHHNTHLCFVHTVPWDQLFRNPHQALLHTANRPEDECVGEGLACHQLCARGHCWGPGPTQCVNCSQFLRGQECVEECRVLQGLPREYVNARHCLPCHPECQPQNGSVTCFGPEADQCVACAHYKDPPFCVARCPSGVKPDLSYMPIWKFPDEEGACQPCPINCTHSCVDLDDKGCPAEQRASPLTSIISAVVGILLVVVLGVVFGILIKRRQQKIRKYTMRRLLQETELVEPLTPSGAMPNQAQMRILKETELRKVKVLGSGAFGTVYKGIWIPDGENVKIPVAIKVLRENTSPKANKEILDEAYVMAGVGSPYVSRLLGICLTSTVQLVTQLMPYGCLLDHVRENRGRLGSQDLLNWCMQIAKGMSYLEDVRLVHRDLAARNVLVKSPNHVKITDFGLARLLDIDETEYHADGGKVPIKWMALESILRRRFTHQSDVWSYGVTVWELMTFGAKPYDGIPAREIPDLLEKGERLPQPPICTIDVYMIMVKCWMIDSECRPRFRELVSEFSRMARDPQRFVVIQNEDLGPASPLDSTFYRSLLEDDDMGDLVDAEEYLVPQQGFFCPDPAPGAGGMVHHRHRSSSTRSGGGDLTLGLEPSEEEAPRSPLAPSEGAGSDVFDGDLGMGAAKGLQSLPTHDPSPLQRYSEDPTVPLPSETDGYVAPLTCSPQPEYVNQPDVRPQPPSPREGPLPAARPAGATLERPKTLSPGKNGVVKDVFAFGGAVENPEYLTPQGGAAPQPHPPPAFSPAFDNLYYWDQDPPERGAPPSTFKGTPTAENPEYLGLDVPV

[3] = SK-BR-3 cell growth inhibitors, pilot screen, 24 h, human (AID 572;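 active = viability at or below 10% of carrier control in both of two separate runs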;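 note: compound exposure lasted between 18 and 24 h rather than exactly 24 h; 100% = carrier-treated control wells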); conditions: SK-BR-3 viability, CellTiter-Glo luminescence, at 10 µM, stronger effect = lower value
[4] = HUVEC growth inhibition – cell-based, human, primary screen (AID 575;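 active = viability at or below 30% in both replicate assays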;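 note: 100% = median of untreated cell wells with 0.1% DMSO on each plate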); conditions: HUVEC proliferation, CellTiter-Glo luminescence, 72 h; at 10 µM; stronger effect = lower value
[5] = growth inhibitors of H69AR lung tumor, primary screen, human, duplicate replicates (AID 580;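 active = viability at or under a set limit in both replicates, limit being median viability minus 3 SD, cut at about 48% in these data, passing the limit was not always enough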;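 note: 100% = mean luminescence of untreated wells and 0% = no signal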); conditions: H69AR lung tumor cells viability, ATP luminescence, 72 h; at 10 µM; stronger effect = lower value
[6] = reversal of MRP1-mediated doxorubicin resistance, pilot screen, H69AR cells, doxorubicin co-treatment (AID 601;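 active = viability loss from added drug above about 55%, and viability with drug at most 40%, in both replicates, limit read from the data, passing the limit was not always enough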); conditions: CellTiter-Glo, 72 h, at 10 µM; for differential viability (reversal): stronger effect = higher value
[7] = 384-well plate pilot, post-Golgi transport modulator project, inhibition of yeast transport mutant growth (AID 636; in the data active = inhibition above about 31%); conditions: absorbance 615 nm, about 18 h, stronger effect = higher value
[8] = growth suppression of yeast trafficking mutant, preliminary HTS, modulators of trafficking downstream of Golgi apparatus project, 1536-format plate, OD 615 nm (AID 637; in the data active = inhibition above about 30%); conditions: yeast transport mutant growth, absorbance 615 nm, 18 h; stronger effect = higher value
[9] = OD615 S. cerevisiae growth inhibition, permissive medium, pilot counter-assay, permissive growth control for S. cerevisiae lifespan shortening project (AID 705;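 active = growth inhibition above 25% in both replicates, a cutoff set 3 SD above the mean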); conditions: OD615, 24 h, at 10 µM, stronger effect = higher value
[10] = Restrictive medium S. cerevisiae growth inhibition, OD615, pilot screen of yeast lifespan reduction project, restrictive growth control (AID 706;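 active = growth inhibition above a set limit, 3 SD over mean compound inhibition, in both replicates, cut at about 43% in these data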;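 note: modified DeaD lifespan yeast strain shifted to restrictive glucose medium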); conditions: OD615, 48 h, at 10 µM, stronger effect = higher value
[11] = viability gain of MRP-1-high H69AR cells under doxorubicin, pilot screen, MRP-1 activator project, CellTiter-Glo, duplicate (AID 807); conditions: H69AR viability with doxorubicin, CellTiter-Glo luminescence; at 10 µM; stronger effect = higher value;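 note: compound pretreatment 18-22 h then 72 h combined with doxorubicin; 0% = doxorubicin alone and 100% = vehicle without doxorubicin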
[12] = growth suppression of beta-catenin knockout HCT116, pilot screen, human colon tumor cells (AID 823;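 active = cell viability at or below a set limit in both duplicate runs, the limit being the all-compound median minus 4 SD, cut at about 23% in these data, passing the limit was not always enough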;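 note: 0% = wells killed by 20 µM Hyamine and 100% = untreated DMSO cell wells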); conditions: CellTiter-Glo, 60 h, at 10 µM, stronger effect = lower value
[13] = growth suppression of PTEN-deleted HCT116, pilot screen, cell-based, HCT116 clonal line, CellTiter-Glo (AID 824;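 active = viability at or below 27.92% in each of two runs, the all-compound median minus 4 SD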;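 note: 0% = 20 µM Hyamine control and 100% = vehicle cell control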); conditions: 60 h, at 10 µM, stronger effect = lower value
[14] = inhibitors of the yeast RAM network, pilot screen, dse1pr::URA3 reporter, 5-FOA selection (AID 869;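 active = inhibition over a set limit, the all-compound mean plus 3 SD, in both replicate runs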;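 note: 0% = DMSO wells with no growth and 100% = 10 µM 1-NA-PP1 with full growth; RAM network block rescues cells from 5-FOA so hits raise OD615 growth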); conditions: S. cerevisiae dse1pr::URA3 5-FOA growth, OD615, 2 d; at 10 µM; stronger effect = higher value; strain carries analog-sensitive mutant Cbk1 kinase
[15] = RAM signaling pathway blockade in yeast – S. cerevisiae, Pdr1DBD-CYC8 efflux-inhibited sensitized strain, primary screen (AID 1298;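 active = RAM network inhibition above 8.4% in each of two replicates, 3 SD over the compound average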;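 note: 0% = DMSO untreated cells without growth and 100% = 10 µM 1-NA-PP1 full growth; higher means more yeast growth rescued from 5-FOA killing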); conditions: S. cerevisiae cbk1-as DSE1-URA3 strain, 5-FOA growth OD615, 2 d; at 50 µM; stronger effect = higher value
[16] = H69AR cells + 2 uM doxorubicin, measured here: viability with 2 uM doxorubicin, stronger effect = lower value
[17] = H69AR cells, compound alone cytotoxicity

Row | Structure (SMILES) | viability [1] [%] | Her2 level [2] | viability [3] | viability [4] | viability [5] | differential viability (reversal) ([6]; H69AR cells + 2 uM doxorubicin) | viability [6, 16] [%] | viability [6, 17] [%] | inhibition [7] | inhibition [8] | growth inhibition [9] | growth inhibition [10] | viability increase [11] | viability [12] | viability [13] | inhibition [14] | RAM network inhibition [15]
1 | Cc1c(C(=O)OC2CCC(C)CC2)[nH]c2c1C(=O)CCC2 (stereo not drawn) | 69.5 | 78% (inactive) | 69.5% (inactive) | 87.6% (inactive) | 86.8% (inactive) | -4.38% (inactive) | 91.2 | 86.8 | 5.07% (inactive) | 1.97% (inactive) | -11.8% (inactive) | -6.09% (inactive) | 2.52% (inactive) | 97.7% (inactive) | 92.9% (inactive) | 1.67% (inactive) | 3.39% (inactive)
2 | O=C(O)C1C2C=CC3(CN(C4CCCC4)C(=O)C13)O2 (stereo not drawn) | 101 | 100% (inactive) | 101% (inactive) | 100% (inactive) | 83.7% (inactive) | -9.36% (inactive) | 93.1 | 83.7 | -7.07% (inactive) | -4.83% (inactive) | 1.69% (inactive) | 2.54% (inactive) | -0.64% (inactive) | 104% (inactive) | 95.5% (inactive) | 2.34% (inactive) | -0.17% (inactive)
3 | CCOC(=O)Cn1c(CCC(=O)O)ccc1-c1ccc(F)cc1 | 99 | 101% (inactive) | 99% (inactive) | 106% (inactive) | 84.3% (inactive) | -8.34% (inactive) | 92.6 | 84.3 | -5.6% (inactive) | 3.33% (inactive) | -9.79% (inactive) | -2.42% (inactive) | -2.3% (inactive) | 102% (inactive) | 101% (inactive) | 0.72% (inactive) | 2.74% (inactive)
4 | O=C(c1ccc(=O)[nH]c1)N(Cc1ccco1)C1(C(=O)NC2CCCC2)CCCCC1 | 102 | 99.5% (inactive) | 102% (inactive) | 102% (inactive) | 104% (inactive) | 11.9% (inactive) | 91.7 | 104 | -7.81% (inactive) | -3.17% (inactive) | 2.31% (inactive) | -5.5% (inactive) | -2% (inactive) | 98.6% (inactive) | 100% (inactive) | -0.16% (inactive) | 1.35% (inactive)
5 | COC1CCCCC1Nc1cccc(SC)c1 (stereo not drawn) | 100 | 112% (inactive) | 100% (inactive) | 104% (inactive) | 88.3% (inactive) | 10.6% (inactive) | 77.7 | 88.3 | -3.25% (inactive) | -3% (inactive) | -1.82% (inactive) | -18.4% (inactive) | -3.29% (inactive) | 80.6% (inactive) | 75.1% (inactive) | 1.83% (inactive) | 7.2% (inactive)
6 | CCN(CC)C(=O)Oc1ccccc1NC(C)=O | 102 | 92% (inactive) | 102% (inactive) | 107% (inactive) | 90.5% (inactive) | -0.19% (inactive) | 90.7 | 90.5 | -5.14% (inactive) | -3% (inactive) | 1.79% (inactive) | -2.54% (inactive) | -0.54% (inactive) | 92.2% (inactive) | 96.1% (inactive) | 0.84% (inactive) | -0.6% (inactive)
7 | CCCOc1ccc(NC2=CC(=O)CC(C)(C)C2)cc1 | 100 | 103% (inactive) | 100% (inactive) | 87.2% (inactive) | 100% (inactive) | 7.44% (inactive) | 93 | 100 | -6.89% (inactive) | 2.13% (inactive) | -2.65% (inactive) | -14.7% (inactive) | 1.27% (inactive) | 95.4% (inactive) | 94.2% (inactive) | 3.14% (inactive) | 6.91% (inactive)
8 | CCOc1ccccc1C(=O)Nc1nnc(CC)s1 | 94.5 | 84% (inactive) | 94.5% (inactive) | 114% (inactive) | 97% (inactive) | 8.28% (inactive) | 88.7 | 97 | -1.73% (inactive) | 3% (inactive) | -0.29% (inactive) | 12.6% (inactive) | -2.43% (inactive) | 96.3% (inactive) | 98.3% (inactive) | 0.31% (inactive) | 1.61% (inactive)
9 | CC1CCCN(C(=O)CN2C(=O)c3ccccc3C2=O)C1 (stereo not drawn) | 93.5 | 104% (inactive) | 93.5% (inactive) | 93.8% (inactive) | 84.8% (inactive) | -6.78% (inactive) | 91.6 | 84.8 | -3.59% (inactive) | -6.33% (inactive) | -15.4% (inactive) | -9.79% (inactive) | -0.25% (inactive) | 101% (inactive) | 98.7% (inactive) | 1.7% (inactive) | 0.38% (inactive)
10 | CCOC(=O)N1CCC(Nc2ncnc3c2cnn3-c2ccc(C)cc2C)CC1 | 86 | 78.5% (inactive) | 86% (inactive) | 83.4% (inactive) | 72.7% (inactive) | 42.5% (inactive) | 30.2 | 72.7 | -4% (inactive) | 1.5% (inactive) | 5.81% (inactive) | -2.8% (inactive) | -6.54% (inactive) | 70.2% (inactive) | 67.4% (inactive) | 0.78% (inactive) | 1.71% (inactive)
11 | COCCn1c(=N)c(C(=O)NCCc2ccccc2)cc2c(=O)n3cccc(C)c3nc21 | 63.5 | 69% (inactive) | 63.5% (inactive) | 86.6% (inactive) | 92.5% (inactive) | 15.7% (inactive) | 76.8 | 92.5 | -0.38% (inactive) | -8.83% (inactive) | 1.32% (inactive) | -10.6% (inactive) | -4.45% (inactive) | 66.8% (inactive) | 68.5% (inactive) | 0.64% (inactive) | 0.2% (inactive)
12 | CCOC(=O)N1CCC(NC(=O)c2cnn3ccccc23)CC1 | 112 | 123% (inactive) | 112% (inactive) | 86% (inactive) | 87.1% (inactive) | 1.21% (inactive) | 85.9 | 87.1 | -1.2% (inactive) | 3.67% (inactive) | -12.9% (inactive) | -10.7% (inactive) | -1.34% (inactive) | 108% (inactive) | 99.9% (inactive) | 0.135% (inactive) | 2.01% (inactive)
13 | CCCc1cc(C(=O)Nc2ccccc2SC)no1 | 86 | 90.5% (inactive) | 86% (inactive) | 104% (inactive) | 81.1% (inactive) | -3.34% (inactive) | 84.4 | 81.1 | 0.9% (inactive) | 5.67% (inactive) | -11.4% (inactive) | -21.2% (inactive) | -3.07% (inactive) | 100% (inactive) | 93.4% (inactive) | 0.2% (inactive) | 1.56% (inactive)
14 | O=C(Cn1ncc2c1-c1ccccc1OC2)Nc1ccc(Cl)cn1 | 91.5 | 95% (inactive) | 91.5% (inactive) | 80.1% (inactive) | 99.3% (inactive) | 7.75% (inactive) | 91.5 | 99.3 | -0.26% (inactive) | -5.5% (inactive) | 1.63% (inactive) | 0.96% (inactive) | -3.35% (inactive) | 95.9% (inactive) | 95.1% (inactive) | 4.09% (inactive) | 0.83% (inactive)
15 | CC1=C(C(=O)N2CCCCC2)C(c2cccs2)C2=C(CCCC2=O)N1 (stereo not drawn) | 100 | 174% (inactive) | 100% (inactive) | 96.7% (inactive) | 92.8% (inactive) | 1.19% (inactive) | 91.7 | 92.8 | 0.13% (inactive) | -5.67% (inactive) | -7.14% (inactive) | -3.55% (inactive) | -0.74% (inactive) | 98.1% (inactive) | 87% (inactive) | 1.4% (inactive) | -0.77% (inactive)
16 | COc1ccccc1NC(=O)CSc1nnc(Cc2cccn2C)n1-c1ccc(F)cc1 | 96.5 | 86% (inactive) | 96.5% (inactive) | 95.4% (inactive) | 71.8% (inactive) | -13.1% (inactive) | 84.9 | 71.8 | -4.8% (inactive) | -2.67% (inactive) | -3.11% (inactive) | 10.8% (inactive) | -4.45% (inactive) | 86.7% (inactive) | 86.8% (inactive) | 2.05% (inactive) | 2.25% (inactive)
17 | COCCNC(=O)CN1CCN(Cc2cccc(Cl)c2)C1=O | 102 | 112% (inactive) | 102% (inactive) | 99.3% (inactive) | 103% (inactive) | 17.5% (inactive) | 85.4 | 103 | -5.47% (inactive) | -3.93% (inactive) | 6.16% (inactive) | 1.19% (inactive) | -0.8% (inactive) | 102% (inactive) | 95.5% (inactive) | 0.485% (inactive) | -0.14% (inactive)
18 | CCOc1ccc2nc(Nc3nc4c(c(=O)[nH]3)CCC4)nc(C)c2c1 | 99.5 | 99% (inactive) | 99.5% (inactive) | 98.4% (inactive) | 103% (inactive) | 5.67% (inactive) | 97.7 | 103 | -4% (inactive) | 1.83% (inactive) | -9.17% (inactive) | 9.05% (inactive) | 0.54% (inactive) | 93.8% (inactive) | 96.4% (inactive) | 1.01% (inactive) | 3.45% (inactive)
19 | Cn1cc(C2NC(=O)c3c(sc4c3CCCC4)N2)c2ccccc21 (stereo not drawn) | 99 | 78.5% (inactive) | 99% (inactive) | 61.9% (inactive) | 64.9% (inactive) | 4.49% (inactive) | 60.4 | 64.9 | 1.6% (inactive) | 5.17% (inactive) | -6.96% (inactive) | 2.46% (inactive) | -2.92% (inactive) | 101% (inactive) | 90.8% (inactive) | 0.64% (inactive) | 2.82% (inactive)
